In article PMC5540273 (PLoS ONE, 2017):

Columns and labels:
AAK1 = conditions: concentration: 1 μM, replicates: in singlicate; n = 1
ABL1-nonphosphorylated = conditions: concentration: 1 μM, replicates: in singlicate; n = 1
ABL1-phosphorylated = conditions: concentration: 1 μM, replicates: in singlicate; n = 1
ABL2 = conditions: concentration: 1 μM, replicates: in singlicate; n = 1
ACVR1B = conditions: concentration: 1 μM, replicates: in singlicate; n = 1
ACVR1 = conditions: concentration: 1 μM, replicates: in singlicate; n = 1
ACVR2A = conditions: concentration: 1 μM, replicates: in singlicate; n = 1
ACVR2B = conditions: concentration: 1 μM, replicates: in singlicate; n = 1
ACVRL1 = conditions: concentration: 1 μM, replicates: in singlicate; n = 1
ADCK3 = system: T1, ADCK3; conditions: concentration: 1 μM, replicates: in singlicate; n = 1
T1 construct: gene CABC1

ADCK4 = conditions: concentration: 1 μM, replicates: in singlicate; n = 1
AKT1 = conditions: concentration: 1 μM, replicates: in singlicate; n = 1
AKT2 = conditions: concentration: 1 μM, replicates: in singlicate; n = 1
AKT3 = conditions: concentration: 1 μM, replicates: in singlicate; n = 1
ALK = conditions: concentration: 1 μM, replicates: in singlicate; n = 1
YSK4 = system: T2, YSK4
T2 construct: gene MAP3K19

p38-alpha = system: T3, p38-alpha
T3 construct: gene MAPK14
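Throughout, for %Inh: KINOMEscan kinase panel screen.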
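Throughout, for Kd: kd values determined as follow-up on hits from a single-replicate KINOMEscan panel screen.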

Row | SMILES | %Inh (AAK1) [%] | %Inh (ABL1-nonphosphorylated) [%] | %Inh (ABL1-phosphorylated) [%] | %Inh (ABL2) [%] | %Inh (ACVR1B) [%] | %Inh (ACVR1) [%] | %Inh (ACVR2A) [%] | %Inh (ACVR2B) [%] | %Inh (ACVRL1) [%] | %Inh (ADCK3) [%] | %Inh (ADCK4) [%] | %Inh (AKT1) [%] | %Inh (AKT2) [%] | %Inh (AKT3) [%] | %Inh (ALK) [%] | Kd (YSK4) [µM] | Kd (ZAK) [µM] | Kd (p38-alpha) [µM]
1 | Cc1ccccc1Cn1ccn2c(=O)cc(N3CCOCC3)nc12 [GSK2269905] | 24 | 0 | 0 | 11 | 0 | 25 | 0 | 0 | 0 | 16 | 17 | 0 | 16 | 0 | 28 | – | – | –
2 | COc1ccc(CSc2nnc(-c3ccc4nccn4c3)o2)cc1C(F)(F)F | 16 | 28 | 13 | 21 | 23 | 0 | 7 | 15 | 21 | 6 | 6 | 13 | 4 | 44 | 29 | 0.022 | – | –
3 | COc1cccc(CNC(=O)NC2CCN(c3ccnc(Nc4ccc(F)cc4)n3)C2)c1 (stereo not drawn) [GSK1379723] | 6 | 0 | 1 | 8 | 0 | 10 | 0 | 0 | 0 | 10 | 35 | 0 | 12 | 0 | 43 | – | > 10 | –
4 | COc1ccc(Nc2nccc(N3CCC(NC(=O)c4cc5ccccc5s4)C3)n2)cc1 (stereo not drawn) [GSK1379738] | 73 | 0 | 0 | 1 | 0 | 0 | 0 | 0 | 0 | 0 | 37 | 0 | 5 | 0 | 25 | – | – | –
5 | CCc1ccc(-c2ccc3c(c2)-c2n[nH]cc2S(=O)(=O)N3C)cc1 | 15 | 26 | 0 | 0 | 0 | 0 | 13 | 22 | 0 | 9 | 0 | 3 | 0 | 0 | 0 | – | – | –
6 | COc1nccc(-c2c(-c3ccc(F)cc3)ncn2CCCN2CCOCC2)n1 [SB-282852] | 0 | 55 | 41 | 49 | 0 | 0 | 0 | 0 | 0 | 0 | 18 | 0 | 3 | 3 | 25 | – | – | 0.16
7 | Cc1ccc(NC(=O)Nc2ccccc2F)cc1-c1ccc(C(=O)Nc2ccncc2)cc1 [GSK1398477] | 28 | 7 | 0 | 31 | 3 | 32 | 21 | 14 | 5 | 22 | 25 | 0 | 22 | 0 | 25 | 1.5 | – | –
8 | Cc1cccc2c(-c3ccncn3)c(-c3ccc(F)cc3)nn12 [GW515532] | 0 | 0 | 0 | 2 | 2 | 0 | 19 | 37 | 21 | 40 | 40 | 0 | 8 | 0 | 23 | – | – | 1.3
9 | Cc1ccc(NC(=O)Nc2ccccc2)cc1-c1ccc(C(=O)Nc2ccncc2)cc1 [GSK1398471] | 8 | 0 | 0 | 16 | 0 | 0 | 0 | 0 | 0 | 19 | 14 | 1 | 4 | 0 | 21 | 0.071 | – | –
